Assay: qHTS drug screen for cell cycle checkpoint inhibitors in PARPi-resistant BRCA-mutant ovarian cancer cell lines. (AID 1963452)
Settings: PEO1/OlaR viability, CellTiter-Glo luminescence, 96 h; measured here: PEO4 Z-AUC; stronger effect = lower value
Method in brief: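 PEO1, PEO4 and PEO1/OlaR ovarian cancer cells, 600 per well, exposed 96 h at 37C to a dilution series. Viability read by CellTiter-Glo luminescence, normalized to DMSO and empty wells; activity summarized as Z-AUC.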
With `NC1=N[C@H]2[C@H](CS[C@H]2CCCCC(=O)O)N1` the Z-AUC was 0.00068. Compound `C=CC(=O)N1CCc2ccc(-n3c(=O)ccc4cnc5ccc(-c6cnn(C)c6)cc5c43)cc21` has a Z-AUC of -0.334. In the case of `CCOC(=O)C1=C(C)NC(=S)NC1c1cccc(O)c1` (stereo unspecified), the Z-AUC is reported as 0.61. Work on `CCCCCCCCc1ccc(CCC(N)(CO)CO)cc1` yielded a Z-AUC of 0.091. `CC(C)Oc1ccc(C(=O)N[C@H](CNC(=O)CN(C)C)Cc2ccc(-c3cn4cccc([C@H](C)O)c4n3)cc2)cc1Cl` gave a Z-AUC of -1.18. `COc1cc(C(C)C)c(Oc2cnc(NC(CO)CO)nc2N)cc1I` showed a Z-AUC of 1.02.
